Screens deposited in PubChem BioAssay by several laboratories.
Hits are enriched below; roughly 2.9% of the tested compounds scored in any of these assays.
dFosB act-1 – activators of mouse delta FosB homodimer; purified delta FosB, TAMRA-CDK5 oligo fluorescence polarization; percent of positive-control signal above neutral wells; activation, % at 25 µM; 340,000 tested, 0.99% active; P13346; AID 493131;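 active means mean activation above about 17%, with every replicate also reaching it, limit read from the data, passing the limit was not always enough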
Target sequence (P13346 whole entry, looked up): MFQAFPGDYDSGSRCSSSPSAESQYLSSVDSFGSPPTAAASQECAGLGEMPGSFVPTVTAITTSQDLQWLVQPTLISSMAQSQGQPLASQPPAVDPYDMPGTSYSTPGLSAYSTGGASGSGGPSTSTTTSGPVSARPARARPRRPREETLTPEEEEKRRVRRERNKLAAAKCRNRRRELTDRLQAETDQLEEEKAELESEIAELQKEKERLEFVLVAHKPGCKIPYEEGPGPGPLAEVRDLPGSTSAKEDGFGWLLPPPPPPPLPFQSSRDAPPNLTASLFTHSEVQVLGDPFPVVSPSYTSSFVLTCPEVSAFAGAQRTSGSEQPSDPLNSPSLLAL
MEKK2mut PB1 HTS – signal of MEK5 binding to mutant human MEKK2 PB1 domain; AID 1530; 290,000 tested, 0.35% active; percent response, % at 10 µM; bead flow cytometry, Alexa488-MEK5 binding to MEKK2 mutant; in the data active means percent response above about 24%, passing the limit was not always enough
MEKK3 PB1 HTS – MEKK3-MEK5 PB1 interaction, increase or decrease; Q99759; bead-based flow cytometry, Alexa488-MEK5 binding to MEKK3; actives lie on both sides; 0 = blocked by unlabeled MEK5, 100 = vehicle; binding response (% of control), % at 10 µM; 290,000 tested, 1.4% active;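 active means binding response more than 3 SD above or below the average of its plate-row segment, actives on both sides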;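 further: Alexa488 bead fluorescence after subtracting the streptavidin-only scavenger bead signal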
DNA FID counter – displaces DNA intercalator in HCV helicase counter-screen; DNA fluorescent intercalator displacement, fluorescence; inhibition, % at 7.9 µM; 290,000 tested, 0.17% active; AID 1845; in the data active means inhibition above about 37%;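 further: 0% = vehicle and 100% = reference compound; higher means more ethidium bromide displaced from hairpin DNA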
MEKK2wt PB1 HTS – raises or lowers MEK5 binding to wildtype human MEKK2 PB1 domain; Q9Y2U5; bead flow cytometry, Alexa488-MEK5 binding to MEKK2 WT; actives lie on both sides; binding response (% of control), % at 10 µM; 290,000 tested, 1.1% active; in the data active means binding response below about 67% or above about 130%
dFosB act-2 – delta FosB (mouse) homodimer activation | 2,400 tested, under 10 active | purified delta FosB, TAMRA-CDK5 oligo fluorescence polarization; normalised: neutral wells 0, positive control 100 | shares compounds with dFosB act-1 | AID 588690 | activation, % at 24.9 µM;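 active means highest replicate activation at or above 34% and every replicate reaching that threshold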;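 further: higher polarization means more probe DNA bound by delta FosB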
The depositor's hits bear a star.

Results for O=S(=O)(c1ccc2c(c1)OCO2)N1CCN(c2nnnn2-c2ccccc2)CC1 ?
dFosB act-1: 24.6*; MEKK2mut PB1 HTS: 5.0; MEKK3 PB1 HTS: 103.0; DNA FID counter: -11.3; MEKK2wt PB1 HTS: 109.0; dFosB act-2: 1.3

Results for O=C(CCc1nc2ccccc2c(=O)[nH]1)NNC(=O)COc1ccccc1Cl ?
dFosB act-1: 56.1*; dFosB act-2: 0.6

What do the screens show for `CC1CCc2sc(C(=O)N/N=C/c3ccc([N+](=O)[O-])cc3)cc2C1` (configuration not stated)?
dFosB act-1: 16.8*; MEKK2mut PB1 HTS: 2.0; MEKK3 PB1 HTS: 113.0; DNA FID counter: 1.2; MEKK2wt PB1 HTS: 96.0; dFosB act-2: -2.1

What do the screens show for `C/C(=N\NC(=O)c1c(Cl)c(C)nn1C)c1ccc(NC(=O)COc2ccc(Cl)cc2C)cc1`?
dFosB act-1: 33.3*; MEKK2mut PB1 HTS: 11.0; MEKK3 PB1 HTS: 108.0; DNA FID counter: -4.1; MEKK2wt PB1 HTS: 104.0; dFosB act-2: 2.1

Results for C#CCOCCOCCOCCNc1nc(N2CCN(C(=O)CCCCCCCCCCNC(=O)[C@H](CO)n3cc(CCCSC)nn3)CC2)nc(N2CCN(C(=O)CCCCCCCCCCNC(=O)[C@H](CCCN=C(N)N)n3cc(C[C@@H](C)CC)nn3)CC2)n1 ?
dFosB act-1: -24.1

Results for O=C(c1ccccc1SCc1ccccc1)N1CCCCCC1 ?
dFosB act-1: 6.6; MEKK2mut PB1 HTS: -4.0; MEKK3 PB1 HTS: 100.0; DNA FID counter: -28.4; MEKK2wt PB1 HTS: 93.0

Results for COc1ccccc1C1NC(=O)c2ccccc2O1 (configuration not stated) ?
dFosB act-1: -9.2; MEKK2mut PB1 HTS: -2.0; MEKK3 PB1 HTS: 90.0; DNA FID counter: -4.8; MEKK2wt PB1 HTS: 98.0

What do the screens show for `COC(=O)C1C2CC3c4[nH]c5cc(OC)ccc5c4CCN3CC2CC(OC(=O)CC(C)=O)C1OC` (configuration not stated)?
dFosB act-1: -12.8

Results for CN(CC(=O)Nc1ccc(Cl)c(C(F)(F)F)c1)C(=O)c1cc(=O)c2ccccc2o1 ?
dFosB act-1: 33.4*; dFosB act-2: 0.2

Results for COc1ccc(COC(=O)c2ccc(S(=O)(=O)N3CCC(C)CC3)cc2)cc1 ?
dFosB act-1: 19.0*; MEKK2mut PB1 HTS: -3.0; MEKK3 PB1 HTS: 100.0; DNA FID counter: -17.6; MEKK2wt PB1 HTS: 101.0; dFosB act-2: -0.1

Results for C/C(=N/NC(=O)c1ccc2c(c1)OCO2)c1ccc(NC(=O)C(F)(F)F)cc1 ?
dFosB act-1: 27.7*; MEKK2mut PB1 HTS: -3.0; MEKK3 PB1 HTS: 101.0; DNA FID counter: 0.2; MEKK2wt PB1 HTS: 99.0; dFosB act-2: 1.0

Results for COC(=O)c1cc(S(=O)(=O)NCC2CCN(Cc3cc(C)ccc3C)CC2)c[nH]1 ?
dFosB act-1: -5.6; MEKK2mut PB1 HTS: -2.0; MEKK3 PB1 HTS: 95.0; DNA FID counter: 21.3; MEKK2wt PB1 HTS: 102.0

What do the screens show for `CCC(C)(C)C1CCC2(CC1)NC(=O)N(CC(=O)Nc1nc(-c3ccc(C)cc3)cs1)C2=O` (configuration not stated)?
dFosB act-1: 34.5*; MEKK2mut PB1 HTS: 8.0; MEKK3 PB1 HTS: 104.0; DNA FID counter: -0.4; MEKK2wt PB1 HTS: 104.0; dFosB act-2: 5.5

Results for NS(=O)(=O)c1ccc(NC(=O)CCCCC(=O)Nc2ccc(S(N)(=O)=O)cc2)cc1 ?
dFosB act-1: 52.8*; MEKK2mut PB1 HTS: -2.0; MEKK3 PB1 HTS: 97.0; DNA FID counter: -10.6; MEKK2wt PB1 HTS: 97.0; dFosB act-2: 6.8

What do the screens show for `Cc1ccc(C[n+]2cccc(-c3ccccc3)c2)c(C)c1`?
dFosB act-1: -6.0; MEKK2mut PB1 HTS: -1.0; MEKK3 PB1 HTS: 97.0; DNA FID counter: 12.3; MEKK2wt PB1 HTS: 99.0

What do the screens show for `COc1ccc(/C=N\NC(=O)c2ccc(-c3ccccc3)cc2)cc1COC(C)=O`?
dFosB act-1: 34.5*; MEKK2mut PB1 HTS: 1.0; MEKK3 PB1 HTS: 106.0; DNA FID counter: -32.0; MEKK2wt PB1 HTS: 102.0; dFosB act-2: -5.0

Results for CN(C(=O)COC(=O)c1ccccc1OCc1ccc(Cl)cc1)c1c(N)n(Cc2ccccc2)c(=O)[nH]c1=O ?
dFosB act-1: 33.7*; dFosB act-2: 2.2
